# Experimental data: PubChem BioAssay (NCATS)
# Results filed as inconclusive are left out. Active and inactive are the calls of the source. Calls follow the shape of the full dose curve; tested in HEK293 reporter line.
# Experiment: qHTS for Inhibitors of the Functional Ribonucleoprotein Complex (vRNP) of Lassa (LASV) Arenavirus: LASV Primary Screen - GLuc reporter signal (AID 1347082); also: nearly all actives have a fitted effect of over 60% in size
# Conditions: LASV minigenome vRNP, Gaussia luciferase reporter; series mostly up to 57.5 µM; activity change, negative = inhibition: at the top concentration
# % is scaled to controls: 0 for no effect and ±100 for the full control effect; potency is read from the fitted curve at half-maximal effect.
SMILES,"activity change, negative = inhibition",Potency
CC(C)OC(=O)c1ccccc1,0.918% [at 115 µM] (inactive),–
CC1(C)OC2CC3C4CC(F)C5=CC(=O)C=CC5(C)C4C(O)CC3(C)[C@]2(C(=O)CO)O1 (stereo not given in full),18% (inactive),–
O=C1NC2C(=CC(O)C(O)C2O)c2cc3c(c(O)c21)OCO3 (stereo not given),-94% (inactive),–
Cc1cccc2c3c(ccc12)C1=C(C(=O)C3=O)[C@@H](C)CO1,-2.66% (inactive),–
NC(=O)c1ncn([C@@H]2O[C@H](CO)[C@@H](O)[C@@H]2O)c1N,-3.79% (inactive),–
O=C(O)c1ccco1,-5.89% [at 115 µM] (inactive),–
CC(C)(O)C1CC[C@@]2(C)C3CCC4[C@@]5(C)CCCC(C)(C)C5C(O)C[C@]4(C)[C@]3(C)CC[C@@H]12 (stereo not given in full),1.12% (inactive),–
Nc1nc(N)c2[nH]cnc2n1,4.92% (inactive),–
O=C(Nc1ccc(Br)cc1)C(c1ccccc1)c1ccccc1,-4.69% (inactive),–
CN1CC(=O)N2C(Cc3c([nH]c4ccccc34)[C@H]2c2ccc3c(c2)OCO3)C1=O (stereo not given in full),-4.95% (inactive),–
CO[C@H]1C=CO[C@@]2(C)Oc3c(C)c(O)c4c(O)c(c5c(c4c3C2=O)NC2(CCN(CC(C)C)CC2)N=5)=NC(=O)C(C)=CC=C[C@H](C)[C@H](O)[C@@H](C)[C@@H](O)[C@@H](C)[C@H](OC(C)=O)[C@H]1C,-7.59% (inactive),–
CNc1ncnc2c1ncn2[C@@H]1O[C@H](CO)C(O)[C@H]1O (stereo not given in full),-80.3% (inactive),–
CC12CCC(=O)C=C1C(O)CC1C2CCC2(C)C1CCC2(O)C(=O)CO (stereo not given),5.27% (inactive),–
COc1c2ccoc2nc2c(OC)c(OCC(OC(C)=O)C(C)(C)O)ccc12 (stereo not given),-2.99% (inactive),–
C/C=C(\C)C(=O)OC(C)(C)[C@H]1Cc2cc3ccc(=O)oc3cc2O1,-18.6% (inactive),–
CC(C)(OC1OC(CO)C(O)C(O)C1O)[C@H]1Oc2ccc3ccc(=O)oc3c2[C@H]1O (stereo not given in full),-2.01% (inactive),–
Nc1nc2c(ncn2[C@@H]2O[C@H](COP(=O)(O)OP(=O)(O)OP(=O)(O)O)[C@@H](O)C2O)c(=O)[nH]1 (stereo not given in full),2.38% (inactive),–
OC[C@H]1O[C@@H](O[C@@H]2OC=C[C@H]3[C@H](O)[C@@H]4O[C@]4(CO)[C@@H]23)[C@H](O)[C@@H](O)[C@@H]1O,5.84% (inactive),–
COc1c(OC)c(O)c2c(=O)cc(-c3c(O)cccc3O)oc2c1OC,-33.2% (inactive),–
CC(C)(O)c1cc2nc(-c3cnc(N)nc3)nc(N3CCOCC3)c2s1,–,385 nM (active)

SMILES,"activity change, negative = inhibition",Potency
CC1(C)C2=CCCC(C)(C)[C@]23CC[C@H]1C3,-18.7% [at 115 µM] (inactive),–
COc1ccc2c(=O)c(-c3ccccc3)c(C)oc2c1,-33.5% (inactive),–
COc1ccc([C@@H]2CC(=O)c3c(O)cc(O[C@@H]4OC(CO[C@@H]5OC(C)[C@H](O)[C@@H](O)[C@H]5O)[C@@H](O)[C@H](O)[C@H]4O)cc3O2)cc1O (stereo not given in full),-0.669% (inactive),–
COc1cc2c(c(OC)c1OC)-c1c(cc3c(c1OC)OCO3)CC(C)C(C)C2 (stereo not given),2.65% (inactive),–
O=C(CNC(=O)c1ccccc1)c1ccccc1,1.02% (inactive),–
COc1ccc([C@@H]2CC(=O)c3c(O)cc(O[C@@H]4O[C@H](CO)[C@@H](O)[C@H](O)[C@H]4O[C@@H]4O[C@@H](C)[C@H](O)[C@@H](O)[C@H]4O)cc3O2)cc1,-0.0241% [at 24.7 µM] (inactive),–
CC1NC(C(=O)O)Cc2c1[nH]c1ccccc21 (stereo not given),23.3% (inactive),–
C=C[C@@]1(C)CC(=O)[C@]2(O)[C@@]3(C)[C@@H](O)CCC(C)(C)[C@@H]3[C@H](OC(C)=O)[C@H](O)[C@@]2(C)O1,23.1% (inactive),–
COc1ccc(CC(C)N)cc1 (stereo not given),1.24% (inactive),–
O=c1c2ccccc2nc2n1CCC2,-0.463% (inactive),–
C=C1C(=O)OC2C1C(OC(=O)C(C)=CC)CC(=C)C1C(O)C3OC3(C)C21O (stereo not given),-36% (inactive),–
COC(C)(C)[C@@H](O)COc1c2ccoc2cc2oc(=O)ccc12,11.2% (inactive),–
Cc1csc(NC(=O)c2sc3nc4c(c(C(F)(F)F)c3c2N)CCC4)n1,-24.2% (inactive),–
O=C(OCCc1ccccc1)c1ccccc1,13.1% [at 115 µM] (inactive),–
COc1cccc2c(=O)c3ccoc3n(C)c12,1.4% (inactive),–
COc1ccc([C@@H](OC)[C@@]2(Cc3ccc(O)cc3)N=C(N)N(C)C2=O)cc1,-1.87% (inactive),–
C[C@@H]1C[C@@H]2OC(=O)[C@]3(C)[C@H]2[C@@H](OC3(C)O)[C@]2(C)C(=O)C=C[C@H]12 (stereo not given in full),6.38% (inactive),–
COc1ccc(C(=O)/C=C/c2ccc(O)cc2)c(O)c1CC=C(C)C,-0.917% (inactive),–
CCCCN(CCCC)CC(O)c1cc(Cl)cc2c1-c1ccc(Cl)cc1C2=Cc1ccc(Cl)cc1 (stereo not given),-0.382% (inactive),–
CCCCCCCCCC(=O)OCC,-33.9% [at 115 µM] (inactive),–

# Experiment: qHTS for Inhibitors of the Functional Ribonucleoprotein Complex (vRNP) of Lassa (LASV) Arenavirus: Viability assay - alamar blue signal for LASV Primary Screen (AID 1347083); also: nearly all actives have a fitted effect of over 80% in size
# Conditions: cell viability, alamar blue fluorescence (LASV minigenome counter-screen); series mostly up to 57.5 µM; activity change, negative = reduced viability: at the top concentration
SMILES,"activity change, negative = reduced viability",Potency
CC(C)OC(=O)c1ccccc1,14.1% [at 115 µM] (inactive),–
CC1(C)OC2CC3C4CC(F)C5=CC(=O)C=CC5(C)C4C(O)CC3(C)[C@]2(C(=O)CO)O1 (stereo not given in full),1.27% (inactive),–
O=C1NC2C(=CC(O)C(O)C2O)c2cc3c(c(O)c21)OCO3 (stereo not given),-136% (inactive),–
Cc1cccc2c3c(ccc12)C1=C(C(=O)C3=O)[C@@H](C)CO1,6.22% (inactive),–
NC(=O)c1ncn([C@@H]2O[C@H](CO)[C@@H](O)[C@@H]2O)c1N,5.67% (inactive),–
O=C(O)c1ccco1,17.7% [at 115 µM] (inactive),–
CC(C)(O)C1CC[C@@]2(C)C3CCC4[C@@]5(C)CCCC(C)(C)C5C(O)C[C@]4(C)[C@]3(C)CC[C@@H]12 (stereo not given in full),2.73% (inactive),–
Nc1nc(N)c2[nH]cnc2n1,13.1% (inactive),–
O=C(Nc1ccc(Br)cc1)C(c1ccccc1)c1ccccc1,-12.2% (inactive),–
CN1CC(=O)N2C(Cc3c([nH]c4ccccc34)[C@H]2c2ccc3c(c2)OCO3)C1=O (stereo not given in full),-8.24% (inactive),–
CO[C@H]1C=CO[C@@]2(C)Oc3c(C)c(O)c4c(O)c(c5c(c4c3C2=O)NC2(CCN(CC(C)C)CC2)N=5)=NC(=O)C(C)=CC=C[C@H](C)[C@H](O)[C@@H](C)[C@@H](O)[C@@H](C)[C@H](OC(C)=O)[C@H]1C,-4.55% (inactive),–
CNc1ncnc2c1ncn2[C@@H]1O[C@H](CO)C(O)[C@H]1O (stereo not given in full),-79.7% (inactive),–
CC12CCC(=O)C=C1C(O)CC1C2CCC2(C)C1CCC2(O)C(=O)CO (stereo not given),1.7% (inactive),–
COc1c2ccoc2nc2c(OC)c(OCC(OC(C)=O)C(C)(C)O)ccc12 (stereo not given),-21.4% (inactive),–
C/C=C(\C)C(=O)OC(C)(C)[C@H]1Cc2cc3ccc(=O)oc3cc2O1,6.62% (inactive),–
CC(C)(OC1OC(CO)C(O)C(O)C1O)[C@H]1Oc2ccc3ccc(=O)oc3c2[C@H]1O (stereo not given in full),-80% (inactive),–
Nc1nc2c(ncn2[C@@H]2O[C@H](COP(=O)(O)OP(=O)(O)OP(=O)(O)O)[C@@H](O)C2O)c(=O)[nH]1 (stereo not given in full),-3.09% (inactive),–
OC[C@H]1O[C@@H](O[C@@H]2OC=C[C@H]3[C@H](O)[C@@H]4O[C@]4(CO)[C@@H]23)[C@H](O)[C@@H](O)[C@@H]1O,3.22% (inactive),–
COc1c(OC)c(O)c2c(=O)cc(-c3c(O)cccc3O)oc2c1OC,-24.5% (inactive),–
CC(C)(O)c1cc2nc(-c3cnc(N)nc3)nc(N3CCOCC3)c2s1,–,193 nM (active)

SMILES,"activity change, negative = reduced viability",Potency
CC1(C)C2=CCCC(C)(C)[C@]23CC[C@H]1C3,-14.6% [at 115 µM] (inactive),–
COc1ccc2c(=O)c(-c3ccccc3)c(C)oc2c1,15.2% (inactive),–
COc1ccc([C@@H]2CC(=O)c3c(O)cc(O[C@@H]4OC(CO[C@@H]5OC(C)[C@H](O)[C@@H](O)[C@H]5O)[C@@H](O)[C@H](O)[C@H]4O)cc3O2)cc1O (stereo not given in full),5.56% (inactive),–
COc1cc2c(c(OC)c1OC)-c1c(cc3c(c1OC)OCO3)CC(C)C(C)C2 (stereo not given),-1.69% (inactive),–
O=C(CNC(=O)c1ccccc1)c1ccccc1,3.92% (inactive),–
COc1ccc([C@@H]2CC(=O)c3c(O)cc(O[C@@H]4O[C@H](CO)[C@@H](O)[C@H](O)[C@H]4O[C@@H]4O[C@@H](C)[C@H](O)[C@@H](O)[C@H]4O)cc3O2)cc1,12% [at 24.7 µM] (inactive),–
CC1NC(C(=O)O)Cc2c1[nH]c1ccccc21 (stereo not given),-1.81% (inactive),–
C=C[C@@]1(C)CC(=O)[C@]2(O)[C@@]3(C)[C@@H](O)CCC(C)(C)[C@@H]3[C@H](OC(C)=O)[C@H](O)[C@@]2(C)O1,-0.0982% (inactive),–
COc1ccc(CC(C)N)cc1 (stereo not given),-16.5% (inactive),–
O=c1c2ccccc2nc2n1CCC2,-4.46% (inactive),–
C=C1C(=O)OC2C1C(OC(=O)C(C)=CC)CC(=C)C1C(O)C3OC3(C)C21O (stereo not given),-38.7% (inactive),–
COC(C)(C)[C@@H](O)COc1c2ccoc2cc2oc(=O)ccc12,5.08% (inactive),–
Cc1csc(NC(=O)c2sc3nc4c(c(C(F)(F)F)c3c2N)CCC4)n1,1.78% (inactive),–
O=C(OCCc1ccccc1)c1ccccc1,-26.6% [at 115 µM] (inactive),–
COc1cccc2c(=O)c3ccoc3n(C)c12,3.72% (inactive),–
COc1ccc([C@@H](OC)[C@@]2(Cc3ccc(O)cc3)N=C(N)N(C)C2=O)cc1,7.47% (inactive),–
C[C@@H]1C[C@@H]2OC(=O)[C@]3(C)[C@H]2[C@@H](OC3(C)O)[C@]2(C)C(=O)C=C[C@H]12 (stereo not given in full),-23.4% (inactive),–
COc1ccc(C(=O)/C=C/c2ccc(O)cc2)c(O)c1CC=C(C)C,8.34% (inactive),–
CCCCN(CCCC)CC(O)c1cc(Cl)cc2c1-c1ccc(Cl)cc1C2=Cc1ccc(Cl)cc1 (stereo not given),-1.17% (inactive),–
CCCCCCCCCC(=O)OCC,-43.3% [at 115 µM] (inactive),–
